Measurements taken from PubChem BioAssay.
For some assays here: Measured potencies and affinities stand elsewhere. Active and inactive are the calls of the source.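 How the source made its calls, unless noted: active means signal rise over 3 SD above mean of control wells given weak agonist, in both repeats and first screen; inactive means the rest.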

Key:
[1] = tested on: TRPC4 beta (transient receptor potential cation channel C4), mouse; test: activators of mouse TRPC4 channel, confirmation, cell-based, Fluo4 calcium, HEK293 TRPC4beta/mu-opioid, duplicates, 10 µM (AID 2426;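 active means fluorescence ratio normalized to control raised more than 50% in primary screen plus both repeat runs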); details: Fluo4 calcium fluorescence, at 10 µM; active compounds read high
[2] = tested on: transient receptor potential cation channel C4 beta (TRPC4), mouse; test: activators of mouse TRPC4 channel, confirmation, cell-based, second round, Fluo4, HEK293 TRPC4beta/mu-opioid, 1 µM (AID 2461;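 active means primary screen active and over 50% activation in each of two duplicate runs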); details: Fluo4 calcium fluorescence, at 1 µM; active compounds read high
[3] = tested on: TRPC4 (transient receptor potential cation channel C4 beta), mouse; test: positive allosteric modulators of mouse TRPC4, confirmation, cell-based, second round, Fluo-4, HEK293 TRPC4beta/mu-opioid, 1 µM (AID 2554;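 active means primary screen hit whose fluorescence ratio, in both repeats, exceeds the weak agonist control mean by 3 SD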); details: DAMGO EC20, Fluo-4 calcium flux, at 1 µM; active compounds read high
[4] = tested on: TRPC4 beta (transient receptor potential cation channel C4), mouse; test: positive allosteric modulators of mouse TRPC4, confirmation, cell-based, Fluo-4, HEK293 TRPC4beta/mu-opioid (AID 2555;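 active means primary screen hit whose calcium fluorescence ratio, in both repeats, exceeds the weak agonist control mean by 3 SD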); details: DAMGO EC20, Fluo-4 calcium flux, at 10 µM; active compounds read high
[5] = target: Short transient receptor potential channel 4 (Mus musculus) (UniProt Q9QUQ5); test: inhibitors of mouse TRPC4 channel, confirmation, cell-based, Fluo4, HEK293 TRPC4beta/mu-opioid (AID 2636;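 active means calcium signal cut by more than 3 SD below the full-agonist control yet still positive, in both repeats and the earlier primary screen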); details: DAMGO, Fluo4 calcium flux, at 10 µM; active compounds read high
Sequence of Short transient receptor potential channel 4 (Mus musculus) (Q9QUQ5 whole entry, looked up): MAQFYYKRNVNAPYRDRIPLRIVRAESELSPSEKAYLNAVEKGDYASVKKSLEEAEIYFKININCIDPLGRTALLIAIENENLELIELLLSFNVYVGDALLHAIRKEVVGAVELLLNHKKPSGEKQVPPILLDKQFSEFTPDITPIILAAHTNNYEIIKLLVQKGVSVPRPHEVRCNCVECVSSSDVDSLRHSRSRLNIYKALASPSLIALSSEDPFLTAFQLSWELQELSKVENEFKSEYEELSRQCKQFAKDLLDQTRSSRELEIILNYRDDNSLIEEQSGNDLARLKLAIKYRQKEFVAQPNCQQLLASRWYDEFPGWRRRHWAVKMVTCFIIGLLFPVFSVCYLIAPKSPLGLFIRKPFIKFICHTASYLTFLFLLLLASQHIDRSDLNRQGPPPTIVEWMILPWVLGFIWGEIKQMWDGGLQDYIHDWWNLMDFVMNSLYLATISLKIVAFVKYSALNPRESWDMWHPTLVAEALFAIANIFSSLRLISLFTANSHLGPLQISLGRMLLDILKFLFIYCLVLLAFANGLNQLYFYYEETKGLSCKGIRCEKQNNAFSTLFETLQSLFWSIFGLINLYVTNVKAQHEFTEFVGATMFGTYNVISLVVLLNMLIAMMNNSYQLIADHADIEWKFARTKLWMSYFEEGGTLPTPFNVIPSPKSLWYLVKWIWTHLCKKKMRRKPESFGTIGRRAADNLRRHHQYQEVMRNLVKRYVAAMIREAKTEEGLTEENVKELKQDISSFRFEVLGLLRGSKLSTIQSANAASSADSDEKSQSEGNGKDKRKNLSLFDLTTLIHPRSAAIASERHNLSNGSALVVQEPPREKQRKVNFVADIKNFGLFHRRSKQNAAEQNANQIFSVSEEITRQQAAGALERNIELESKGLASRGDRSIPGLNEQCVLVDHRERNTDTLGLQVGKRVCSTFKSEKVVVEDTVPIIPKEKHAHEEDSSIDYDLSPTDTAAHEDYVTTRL

[6] = target: Short transient receptor potential channel 4 (Mus musculus) (UniProt Q9QUQ5); test: inhibitors of mouse TRPC4 channel, confirmation, cell-based, second round, Fluo4, HEK293 TRPC4beta/mu-opioid, 1 µM (AID 2637;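 active means calcium signal ratio cut to more than 3 SD under the fully stimulated control mean yet still positive, in both repeats and the primary screen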;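 on inhibition: percent of integrated ratio relative to wells lacking test compound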); details: Fluo4 calcium flux, DAMGO, at 1 µM; active compounds read high
[7] = target: Short transient receptor potential channel 4 (Mus musculus) (UniProt Q9QUQ5); test: mouse TRPC4 channel activators, dose response, cell-based, HEK293 TRPC4/mu-opioid, Fluo-4 calcium (AID 434937;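 active means primary screen activator hit with a dose response curve and TRPC4 channel activation at any tested dose; inactive means no activation, no dose response, or not a primary hit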)
[8] = target: Short transient receptor potential channel 4 (Mus musculus) (UniProt Q9QUQ5); test: TRPC4 positive allosteric modulators, dose response, cell-based, HEK293 TRPC4/mu-opioid, Fluo-4 calcium, EC20 DAMGO (AID 434941;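 active means earlier screen potentiator hit that boosts the TRPC4 ion channel at some dose, with a dose response; inactive means no potentiation, no dose response, or not a prior hit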;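 further: calcium entry triggered by an EC20 dose of DAMGO at the co-expressed mu-opioid receptor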)
[9] = target: Short transient receptor potential channel 4 (Mus musculus) (UniProt Q9QUQ5); test: mouse TRPC4 channel inhibitors, dose response, cell-based, HEK293 TRPC4/mu-opioid, Fluo-4 calcium (AID 434942;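 active means primary screen inhibitor hit that blocks the TRPC4 channel at some tested dose, yielding a dose curve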)
[10] = target: Short transient receptor potential channel 6 (Mus musculus) (UniProt Q61143); test: inhibition of mouse TRPC6 channel, confirmation, selectivity assay for TRPC4 inhibitor project, cell-based, HEK293, membrane potential dye, duplicate (AID 434948;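 active means active in primary screen and both duplicates, each dropping signal beyond three positive-control SD with fluorescence still positive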); details: HEK293 TRPC6, membrane potential dye fluorescence, at 10 µM; inhibition: active compounds read high, stimulated with maximal-effect acetylcholine unless noted; outcome: stimulated with maximal-effect acetylcholine unless noted
Sequence of Short transient receptor potential channel 6 (Mus musculus) (Q61143 whole entry, looked up): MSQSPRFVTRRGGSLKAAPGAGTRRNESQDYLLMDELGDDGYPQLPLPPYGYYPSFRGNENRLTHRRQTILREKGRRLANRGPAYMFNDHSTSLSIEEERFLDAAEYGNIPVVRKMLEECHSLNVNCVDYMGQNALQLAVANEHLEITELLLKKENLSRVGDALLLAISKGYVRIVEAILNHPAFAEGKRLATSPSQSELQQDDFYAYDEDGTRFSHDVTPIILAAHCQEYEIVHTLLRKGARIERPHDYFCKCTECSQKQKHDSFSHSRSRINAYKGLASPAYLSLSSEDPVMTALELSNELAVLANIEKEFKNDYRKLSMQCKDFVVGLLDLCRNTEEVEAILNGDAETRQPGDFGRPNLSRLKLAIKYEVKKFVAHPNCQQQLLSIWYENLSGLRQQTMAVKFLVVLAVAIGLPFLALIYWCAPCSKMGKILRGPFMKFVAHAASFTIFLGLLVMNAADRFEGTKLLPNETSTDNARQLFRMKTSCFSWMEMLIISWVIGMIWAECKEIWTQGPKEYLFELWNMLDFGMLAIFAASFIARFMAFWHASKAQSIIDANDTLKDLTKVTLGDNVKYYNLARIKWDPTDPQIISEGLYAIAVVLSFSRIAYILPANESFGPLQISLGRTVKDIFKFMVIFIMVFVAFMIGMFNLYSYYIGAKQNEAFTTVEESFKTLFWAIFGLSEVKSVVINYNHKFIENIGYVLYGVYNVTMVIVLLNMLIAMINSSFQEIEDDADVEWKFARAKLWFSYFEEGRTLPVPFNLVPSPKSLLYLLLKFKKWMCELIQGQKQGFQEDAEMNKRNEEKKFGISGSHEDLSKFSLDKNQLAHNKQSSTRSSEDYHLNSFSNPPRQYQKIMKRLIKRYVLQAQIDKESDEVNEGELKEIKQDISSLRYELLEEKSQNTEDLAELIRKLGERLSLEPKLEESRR

[11] = target: Short transient receptor potential channel 6 (Mus musculus) (UniProt Q61143); test: activation of mouse TRPC6 channel, confirmation, selectivity assay for TRPC4 activator project, cell-based, HEK293, membrane potential dye, duplicate (AID 434950;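 active means membrane potential signal rise above negative control mean plus 3 SD in both duplicates, also active in the earlier TRPC4 screen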); details: HEK293 TRPC6, membrane potential fluorescence, at 10 µM; active compounds read high
[12] = target: Short transient receptor potential channel 6 (Mus musculus) (UniProt Q61143); test: TRPC6 potentiation by TRPC4 potentiator hits, confirmation, selectivity assay for TRPC4 potentiator project, HEK293 cells, membrane potential dye, duplicate (AID 434952;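 active means compound raising the membrane signal above positive-control mean plus 3 SD in both repeats, and a primary screen hit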); details: HEK293 TRPC6, membrane potential dye fluorescence, at 10 µM; maximal acetylcholine added after compound unless noted
[13] = target: Short transient receptor potential channel 4 (Mus musculus) (UniProt Q9QUQ5); test: calcium flux activators in TRPC4/5HT1a cells, counter-screen for TRPC4 activator project, cell-based, second counter screen, HEK293 TRPC4/5HT1a, Fluo-4 (AID 434977;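 active means calcium signal rise above buffer-control mean plus 5 SD in both duplicates, and also a hit in the primary screen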); details: Fluo-4 calcium flux, at 10 µM; active compounds read high
[14] = calcium flux inhibitors in TRPC4/5HT1a cells, confirmation, counter-screen for TRPC4 inhibitor project, cell-based, second counter screen, HEK293 TRPC4/5HT1a, Fluo-4 (AID 434978;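 active means primary screen active whose calcium signal fell more than 3 SD beyond the full-serotonin control mean in both duplicate plates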;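 on outcome: serotonin given first at submaximal then at maximal dose after compound preincubation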); details: Fluo-4 calcium flux, at 10 µM; inhibition: active compounds read high, serotonin added to trigger calcium flux unless noted; outcome: serotonin added to trigger calcium flux unless noted
[15] = tested on: TRPC4 (mouse), co-expressed with 5HT1a in HEK293; test: calcium flux potentiators in TRPC4/5HT1a cells, confirmation, counter-screen for TRPC4 potentiator project, cell-based, second counter screen, HEK293 TRPC4/5HT1a, Fluo-4 (AID 434979); details: Fluo-4 calcium flux, at 10 µM; outcome: serotonin added at its EC20 dose unless noted; potentiation: active compounds read high, serotonin added at its EC20 dose unless noted
[16] = calcium flux activation in mu-opioid HEK293 cells, confirmation, counter-screen for TRPC4 activator project, cell-based, HEK293 mu-opioid receptor line (AID 449723;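 active means hit in primary screen, with calcium signal over 5 SD above buffer well mean in both duplicates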;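 further: counter screen cells carry the mu-opioid receptor alone and lack TRPC4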); details: Fluo-4 calcium fluorescence, at 10 µM; active compounds read high
[17] = calcium flux enhancement in mu-opioid HEK293 cells, confirmation, counter-screen for TRPC4 allosteric potentiator project, cell-based, HEK293 mu-opioid receptor line (AID 449724;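 active means calcium signal rise more than 3 SD above the low-dose agonist control mean, in both duplicate plates and the primary screen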); details: Fluo-4 calcium flux, at 10 µM; compound added before EC20 DAMGO stimulus unless noted

CCN1CC2C3CCC(C)(O3)C2C1 (stereo not given)
inactive: outcome [1] | outcome [2] | outcome [3] | outcome [4] | outcome [5] | outcome [6] | outcome [7] | outcome [8] | outcome [9] | outcome [10] | outcome [11] | outcome [12] | outcome [13] | outcome [14] | outcome [15] | outcome [16] | outcome [17]

Clc1ccc(N2CCNCC2)nn1
inactive: outcome [1] | outcome [2] | outcome [4] | outcome [5] | outcome [6] | outcome [7] | outcome [8] | outcome [9] | outcome [10] | outcome [11] | outcome [12] | outcome [13] | outcome [14] | outcome [16] | outcome [17]
active: potentiation [3] 14% | potentiation [15] 16.3%

CC(C)CNc1c2c(nc3ccccc13)CCC2
inactive: outcome [1] | outcome [2] | outcome [3] | outcome [4] | outcome [5] | outcome [6] | outcome [7] | outcome [8] | outcome [9] | outcome [10] | outcome [11] | outcome [12] | outcome [13] | outcome [14] | outcome [15] | outcome [16] | outcome [17]

Cc1ccccc1CN1CCNCC1
inactive: outcome [1] | outcome [2] | outcome [3] | outcome [4] | outcome [5] | outcome [6] | outcome [7] | outcome [8] | outcome [9] | outcome [10] inactive [setting not given] | outcome [11] | outcome [12] inactive [setting not given] | outcome [13] | outcome [14] inactive [setting not given] | outcome [15] inactive [setting not given] | outcome [16] | outcome [17] inactive [setting not given]

CCc1ccc(OCCCN=C(C)c2c(O)n(C)c(=O)n(C)c2=O)cc1
active: potentiation [15] 13.7% [active compounds read high]
inactive: outcome [1] | outcome [2] | outcome [3] | outcome [4] | outcome [5] | outcome [6] | outcome [7] | outcome [8] | outcome [9] | outcome [10] inactive [setting not given] | outcome [11] | outcome [12] inactive [setting not given] | outcome [13] | outcome [14] inactive [setting not given] | outcome [16] | outcome [17] inactive [setting not given]

CCN1CCN(c2cc(N3CCCC3)c([N+](=O)[O-])cc2F)CC1
inactive: outcome [1] | outcome [2] | outcome [5] | outcome [6] | outcome [7] | outcome [8] | outcome [9] | outcome [10] | outcome [11] | outcome [12] | outcome [13] | outcome [14] | outcome [16] | outcome [17]
active: potentiation [3] 31% | potentiation [4] 11% | potentiation [15] 17.9%

N=c1n(CCO)c2ccccc2n1Cc1ccccc1
inactive: outcome [1] | outcome [2] | outcome [3] | outcome [4] | outcome [7] | outcome [8] | outcome [10] | outcome [11] | outcome [12] | outcome [13] | outcome [15] | outcome [16] | outcome [17]
active: inhibition [5] 86% | inhibition [6] 48% | inhibition [14] 42.9%

COc1ccc(CN2CCCC(C(=O)c3sccc3C)C2)cc1O (stereo not given)
active: inhibition [5] 90% | inhibition [14] 21.3%
inactive: outcome [1] | outcome [2] | outcome [3] | outcome [4] | outcome [6] | outcome [7] | outcome [8] | outcome [10] | outcome [11] | outcome [12] | outcome [13] | outcome [15] | outcome [16] | outcome [17]

Cc1cccc(N2CCc3c2nc2ccccc2c3N)c1
active: inhibition [5] 67% | inhibition [6] 51% | inhibition [14] 24.6%
inactive: outcome [1] | outcome [2] | outcome [3] | outcome [4] | outcome [7] | outcome [8] | outcome [10] | outcome [11] | outcome [12] | outcome [13] | outcome [15] | outcome [16] | outcome [17]

CCC1=Nc2cc(C(=O)N3CCC4(CC3)OCCO4)ccc2Sc2ccc(C)cc21
active: inhibition [5] 74%
inactive: outcome [1] | outcome [2] | outcome [3] | outcome [4] | outcome [6] | outcome [7] | outcome [8] | outcome [10] inactive [setting not given] | outcome [11] | outcome [12] inactive [setting not given] | outcome [13] | outcome [14] inactive [setting not given] | outcome [15] inactive [setting not given] | outcome [16] | outcome [17] inactive [setting not given]

CC(C)CN(CC(C)C)c1ccc(C=C2C(=O)NC(=S)NC2=O)cc1[N+](=O)[O-]
active: inhibition [5] 98% | inhibition [6] 52% | inhibition [14] 8.19% [active compounds read high]
inactive: outcome [1] | outcome [2] | outcome [3] | outcome [4] | outcome [7] | outcome [8] | outcome [10] inactive [setting not given] | outcome [11] | outcome [12] inactive [setting not given] | outcome [13] | outcome [15] inactive [setting not given] | outcome [16] | outcome [17] inactive [setting not given]

O=C(c1ccc(Cl)cc1)C1CCCN(C2CCSCC2)C1 (stereo not given)
active: inhibition [5] 86% | inhibition [6] 64% | inhibition [14] 31.4%
inactive: outcome [1] | outcome [2] | outcome [3] | outcome [4] | outcome [7] | outcome [8] | outcome [10] | outcome [11] | outcome [12] | outcome [13] | outcome [15] | outcome [16] | outcome [17]

CCOc1c(Cl)cc(CNC(C)C(O)c2ccccc2)cc1OC (stereo not given)
inactive: outcome [1] | outcome [2] | outcome [3] | outcome [4] | outcome [6] | outcome [7] | outcome [8] | outcome [10] | outcome [11] | outcome [12] | outcome [13] | outcome [14] | outcome [15] | outcome [16] | outcome [17]
active: inhibition [5] 99%

Cc1ccc(C2CN(C)CC2C(=O)c2ccc(F)cc2)cc1 (stereo not given)
inactive: outcome [1] | outcome [2] | outcome [3] | outcome [4] | outcome [7] | outcome [8] | outcome [10] | outcome [11] | outcome [12] | outcome [13] | outcome [15] | outcome [16] | outcome [17]
active: inhibition [5] 87% | inhibition [6] 42% | inhibition [14] 38%
